Screening results deposited in PubChem BioAssay by National Center for Advancing Translational Sciences (NCATS).
AmpC inh detg: qHTS Inhibitors of AmpC Beta-Lactamase (assay with detergent); P00811; AmpC hydrolysis of nitrocefin, absorbance 480 nm, 0.01% Triton; Potency, µM (highest dose often 114 µM), for inactives: at the highest dose activity change, negative = inhibition, usual class: inhibitors; 370,000 tested, 0.041% active; AID 485294, 2010;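 also: 0% = no-compound wells and -100% = no-enzyme wells; nearly all actives have a fitted effect of over 25% in size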
Target sequence (P00811 whole entry, looked up): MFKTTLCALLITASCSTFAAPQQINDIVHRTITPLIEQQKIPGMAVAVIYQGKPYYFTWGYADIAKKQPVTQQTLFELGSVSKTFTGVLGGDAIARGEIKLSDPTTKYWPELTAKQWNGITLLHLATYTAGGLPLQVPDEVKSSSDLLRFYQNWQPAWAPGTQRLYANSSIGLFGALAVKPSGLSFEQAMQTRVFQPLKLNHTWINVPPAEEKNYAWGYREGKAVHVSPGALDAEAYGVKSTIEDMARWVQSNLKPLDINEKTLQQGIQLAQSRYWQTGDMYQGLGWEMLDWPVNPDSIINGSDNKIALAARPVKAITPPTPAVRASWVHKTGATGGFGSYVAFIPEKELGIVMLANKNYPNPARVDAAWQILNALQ
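20 mM phosphate pH 7.0 + 0.01% (detergent screen) or 0.0001% Triton X-100; 5.3 nM AmpC reagent; cpd preinc 15 min RT; nitrocefin (800 uM stock) to start; A480 q20 s × 4 min; Activity was normalised to no-enzyme and no-compound control wells.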
VACV Venus inh: qHTS for Stage-Specific Inhibitors of Vaccinia Orthopoxvirus: Venus Reporter Primary qHTS | Potency, µM (highest dose often 36.5 µM), inactives show at the highest dose activity change, negative = inhibition, hits mostly inhibitors | Vaccinia virus Venus reporter expression, fluorescence | AID 720580, 2013 | 330,000 tested, 0.46% active; calls by dose curve; tested in A549 cells; also: % is scaled to controls: 0 for no effect and ±100 for the full control effect; nearly all actives have a fitted effect of over 30% in size
Vaccinia mCherry: qHTS for Stage-Specific Inhibitors of Vaccinia Orthopoxvirus: mCherry Reporter Primary qHTS | Vaccinia virus mCherry reporter infection, fluorescence | Potency, µM (top dose mostly 36.5 µM), for the others: at the highest dose activity change, negative = inhibition, actives largely listed as inhibitors | 310,000 tested, 0.63% active; calls by dose curve; tested in A549 cells; also: % is scaled to controls: 0 for no effect and ±100 for the full control effect; nearly all actives have a fitted effect of over 35% in size
AmpC no deterg: qHTS Inhibitors of AmpC Beta-Lactamase (assay without detergent). 330,000 tested, 0.52% active. AID 485341, 2010. AmpC nitrocefin hydrolysis, absorbance 480 nm, 0.0001% Triton. Potency, µM (doses to about 57.1 µM), for inactives: at the top dose activity change, negative = inhibition, hits mostly inhibitors. P00811;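 also: plate controls were no compound for no effect and no enzyme for full effect; nearly all actives have a fitted effect of over 20% in size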
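20 mM phosphate pH 7.0 + 0.01% (detergent screen) or 0.0001% Triton X-100; 5.3 nM AmpC reagent; cpd preinc 15 min RT; nitrocefin (800 uM stock) to start; A480 q20 s × 4 min; Activity was normalised to no-enzyme and no-compound control wells.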
AMA1-RON2 inh: qHTS for Inhibitors of AMA1-RON; Towards Development of Antimalarial Drug Lead: Primary Screen; Potency, µM (doses to about 58.2 µM), for the others: at the highest dose activity change, negative = inhibition, most hits filed as inhibitors; 360,000 tested, 0.2% active; AlphaScreen AMA1-biotinylated RON2 peptide binding; Plasmodium falciparum AMA1 (3D7) - RON2 peptide interaction;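 also: 0% = vehicle wells and -100% = peptide control; nearly all actives have a fitted effect of over 45% in size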
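AMA1 (3D7) with his tag at 25 nM final met compounds first, then biotinylated RON2 peptide at 25 nM; detection used donor plus acceptor beads, 10 µg/mL apiece, read by AlphaScreen after 30 min at room temperature.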
SARS PLP yeast: qHTS of Yeast-based Assay for SARS-CoV PLP; S. cerevisiae expressing SARS-CoV PLpro, growth rescue; 330,000 tested, 0.19% active; Potency, µM (series often up to 32.9 µM), for inactives: at the top dose activity, positive = growth rescue, usual class: activators; calls by dose curve; also: 0% is about no effect; nearly all actives have a fitted effect of over 55% in size
* marks the source's active call; other numbers are inactive results; i = inactive; ? = inconclusive; · = not tested or not shown; [ ] = dose if it differs, or a comment. Compounds with a hit are over-represented: about 1.3% of the library has one in this group of screens. Unless noted, calls follow the shape of the dose curve; as a rule, active = well fitted curve in the direction sought with a large enough effect; inconclusive = small, poorly fitted or top-dose-only effect, or another doubt; inactive = no such curve, though single readings can be large; an effect the other way counts as inactive or inconclusive. Potency is read from the fitted curve at half-maximal effect.

SMILES	AmpC inh detg	VACV Venus inh	Vaccinia mCherry	AmpC no deterg	AMA1-RON2 inh	SARS PLP yeast
COc1cccc(C(=O)N2CCCC(c3nc(SCCN4CCOCC4)ncc3C)C2)c1 (stereo not given)	·	-3%	-9%	·	·	·
CC(C)c1c(C(=O)NCc2ccccn2)cnn1-c1nccc(-c2ccccc2F)n1	·	-21%	-2%	·	·	·
Cc1c(C(=O)N2CCCC2)sc2ncnc(NCCCN3CCOCC3)c12	·	0%	i	·	·	·
Cc1cc(C)n(-c2nc3ccccc3c(=O)n2OCc2ccc(F)cc2)n1	32µM*	-20%	·	45%	1%	-5%
COc1ccc(O)c(C(=O)N2CCC3(CC2)c2ccccc2[C@@H](NC(=O)c2ccccn2)[C@@H]3OC)c1	·	13%	-9%	·	·	·
Cc1cc2c(cc3c(SCc4cccc(F)c4)nnc(C)n32)o1	11%	-18%	-19%	·	·	·
c1ccc(-c2ccc(SCc3cccnc3)nn2)nc1	-2%	?	11µM*	-18%	?	28%
Cc1ccc(C)c(Nc2nn3c(=O)c4ccc(C(=O)NCCC5=CCCCC5)cc4nc3s2)c1	20%	?	?	·	·	·
O=C(NC(Nc1ncc(S(=O)(=O)c2ccc([N+](=O)[O-])cc2)s1)(C(F)(F)F)C(F)(F)F)c1ccc(Cl)cc1	-1%	?	18µM*	-31%	-6%	-18%
Cc1ccc(C2C3=C(CCCC3=O)N=C3c4ccccc4C(=O)C32)cc1 (stereo not given)	-3%	-27%	-29%	18µM*	0%[11.6 µM]	-4%
CCOc1cccc(CNCCc2c(C)[nH]c3ccc(OC(F)(F)F)cc23)c1O	4%	10µM*	?	87%	-5%	-1%
COc1ccc(CN2CCOc3ccc(CN4CCCCC4CO)cc3C2)c(OC)c1 (stereo not given)	·	-3%	-5%	·	·	·
COc1ccc(CC2NCC(O)C2OC(C)=O)cc1 (stereo not given)	·	0.11µM*	0.0089µM*	·	2%	·
C=C1C(=O)C23C(O)C1CCC2C12CCCC(C)(COC(C)=O)C1C(O)C3(O)OC2 (stereo not given)	·	4µM*	2.5µM*	·	2%	·
COc1ccccc1CNc1ccnc(-c2ccc3c(c2)OCO3)n1	·	-11%	-12%	·	·	·
COc1ccc(N2C(=O)[C@@H]3C[C@H]2CN3Cc2cccn2-c2ccc(Cl)cn2)c(C)c1	·	0%	-7%	·	·	·
CC(=NNC(=S)N1CCCC1)c1ccccn1	·	?	?	·	88%	·
C=CCOC(=O)/C(=C/c1cccc2ccccc12)NC(=O)c1ccccc1	?	-23%	?	13µM*	0%	-31%
Cc1c(C(=O)N2CCCC(C)C2)sc2ncnc(NCCN3CCCCC3)c12 (stereo not given)	·	-11%	-23%	·	·	·
COc1cc(N)c(Cl)cc1C(=O)OCC(=O)Nc1cccnc1Cl	?	-8%	-14%	35µM*	-13%	-1%
Cc1cc2nc(NCCCO)n(CC(=O)c3cc(C(C)(C)C)c(O)c(C(C)(C)C)c3)c2cc1C	-10%	10µM*	?	11%	4%	1%
CCC(=O)NC(c1ccc(C)cc1)c1cc([N+](=O)[O-])c2cccnc2c1O (stereo not given)	-12%	?	11µM*	-24%	27%[11.6 µM]	3.2µM*
O=C(NC1CCCCC1)c1cc2ccccc2cc1O	0%	-20%	?	20µM*	13%	-4%
COC(=O)C1=C(C)N(Cc2ccccc2)C(=NCCc2c[nH]c3ccccc23)N[C@H]1c1ccccc1	-2%	-19%	-21%	-14%	-19%	3%
CC1CCCC(NC(=S)Nc2ccc(SC(F)F)cc2)C1C (stereo not given)	4%	11µM*	?	-40%	19%	-31%
Cc1cccc2nc(-c3ccccn3)c(Nc3ccccc3)n12	20%	?	?	·	·	·
CC(C(=O)O)C1CCC2C3CC=C4CC(O)CC[C@@]4(C)C3CC[C@]12C (stereo not given in full)	·	0%	29%	·	·	·
